Test results published in PubChem BioAssay (NCATS).
Values joined by “and” are separate entries in the source; they are usually repeats but may differ in a detail not shown here. Identical values can stand only once. Results filed as inconclusive are left out. Some structures have more than one record in an assay (separate samples or runs), and their calls can disagree. Active and inactive are the calls of the source. Unless noted, calls follow the shape of the dose curve; as a rule, active = well fitted curve in the direction sought with a large enough effect; inconclusive = small, poorly fitted or top-dose-only effect, or another doubt; inactive = no such curve, though single readings can be large; an effect the other way counts as inactive or inconclusive.

How the values were obtained:
OV90 = experiment: Primary qHTS to identify gynecologic anti-cancer compounds using libraries of approved drugs and bioactive compounds (AID 1345084); settings: Gynecologic cancer cell panel viability, ATPlite luminescence, 48 h; series mostly up to 57.5 µM; also: nearly all actives have a fitted effect of over 55% in size; also: potency is read from the fitted curve at half-maximal effect
Procedure, shortened: (§1)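 In this quantitative HTS, cell killing is estimated from loss of ATP-dependent luciferase light. Cells see five compound concentrations over a 48 h exposure.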

PA-1 = experiment: as above; settings: Gynecologic cancer cell panel viability, ATPlite luminescence, 48 h; series mostly up to 57.5 µM
Procedure, shortened: as §1

SKOV3 = experiment: as above; settings: Gynecologic cancer cell panel viability, ATPlite luminescence, 48 h; series mostly up to 57.5 µM
Procedure, shortened: as §1

Tov-21-G = experiment: as above; settings: Gynecologic cancer cell panel viability, ATPlite luminescence, 48 h; series mostly up to 57.5 µM
Procedure, shortened: as §1

Tov112D = experiment: as above; settings: Gynecologic cancer cell panel viability, ATPlite luminescence, 48 h; series mostly up to 57.5 µM
Procedure, shortened: as §1

[1] = Drug repurposing screens with cells derived from glioblastoma tumor samples (AID 1345199); settings: GBM patient neurospheres viability, ATP luminescence, 48 h; also: nearly all actives have a fitted effect of over 40% in size; also: potency is read from the fitted curve at half-maximal effect; as to activity, negative = cell killing: % is scaled to controls: 0 for no effect and ±100 for the full control effect
Procedure, shortened: (§2)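 Four patient lines of CD133+ GBM neurospheres were screened at several concentrations; hits were retested in those lines plus three slower-growing GBM lines, using 48-hour treatment and ATP-based viability.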

astro = experiment: as above; settings: viability, ATP luminescence, 48 h; series mostly up to 45.9 µM
Procedure, shortened: as §2

JEG-3 = experiment: Primary qHTS to identify gynecologic anti-cancer compounds using libraries of approved drugs and bioactive compounds (AID 1345084); settings: Gynecologic cancer cell panel viability, ATPlite luminescence, 48 h; series mostly up to 57.5 µM; also: nearly all actives have a fitted effect of over 55% in size; also: potency is read from the fitted curve at half-maximal effect
Procedure, shortened: as §1

[2] = molecular target: Nuclear receptor subfamily 1 group I member 2 (Rattus norvegicus) (UniProt Q9R1A7); experiment: qHTS assay for small molecule activators of the rat pregnane X receptor (rPXR) signaling pathway (AID 651751; call rule not given here; also: 0% is about no effect); settings: rPXR reporter cells, luciferase (One-Glo), 24 h
Sequence of Nuclear receptor subfamily 1 group I member 2 (Rattus norvegicus) (Q9R1A7 whole entry, looked up): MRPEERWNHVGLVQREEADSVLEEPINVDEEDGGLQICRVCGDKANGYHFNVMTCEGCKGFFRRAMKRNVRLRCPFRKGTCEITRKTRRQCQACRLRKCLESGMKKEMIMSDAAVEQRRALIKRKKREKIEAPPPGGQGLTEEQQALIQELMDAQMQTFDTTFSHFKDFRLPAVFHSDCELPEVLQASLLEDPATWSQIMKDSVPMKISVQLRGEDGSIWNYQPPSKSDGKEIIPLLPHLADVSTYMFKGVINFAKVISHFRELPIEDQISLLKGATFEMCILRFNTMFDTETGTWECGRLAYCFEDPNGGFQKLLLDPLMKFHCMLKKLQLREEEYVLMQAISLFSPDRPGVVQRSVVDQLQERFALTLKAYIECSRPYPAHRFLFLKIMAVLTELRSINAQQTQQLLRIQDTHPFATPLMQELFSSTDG

[3] = qHTS assay to identify inhibitors of the type 1 interferon - major histocompatibility complex class I in skeletal muscle: Counter screen cell viability and HiBit confirmation (AID 1347412); settings: iHSKM muscle cells + IFN-b, HiBiT or CellTiter-Glo, 24 h; for activity change, negative = inhibition: at 45.9 µM (top of the series); also: potency is read from the fitted curve at half-maximal effect; as to activity change, negative = inhibition: % is scaled to controls: 0 for no effect and ±100 for the full control effect; as to all read-outs here: nearly all actives have a fitted effect of over 60% in size
Procedure, shortened: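 Duplicate plates, pinned identically: one read for HiBiT-tagged endogenous HLA-B luminescence, the other for ATP-content viability via CellTiter Glo. Cells were genome-engineered human myoblasts given 4 ng/ml IFN-b; compounds 12-pt, 1:3 from 46 uM final; 24 hr exposure.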

[4] = at 20 µM (top of the series), tumour line C
[5] = at 21.2 µM (top of the series), tumour line B
[6] = at 21.2 µM (top of the series), tumour line D
[7] = at 21.3 µM (top of the series), tumour line A
[8] = at 46.1 µM (top of the series), tumour line C
[9] = at 45.9 µM (top of the series), tumour line B
[10] = at 45.9 µM (top of the series), tumour line D

C[C@@H]1C[C@H]2[C@@H]3CCC4=CC(=O)C=C[C@]4(C)[C@@]3(Cl)[C@@H](O)C[C@]2(C)[C@@]1(OC(=O)c1ccco1)C(=O)CCl
inactive: Potency (OV90) | Potency (PA-1) | Potency (SKOV3) | Potency (Tov-21-G) | Potency (Tov112D) | activity, negative = cell killing [1, 4] 13.7% | activity, negative = cell killing [1, 5] -9.13% | activity, negative = cell killing [1, 6] -9.21% | activity, negative = cell killing [1, 7] -28.2% | Potency (astro)

CCCCCCNC(=O)n1cc(F)c(=O)[nH]c1=O
inactive: Potency (OV90) | Potency (Tov112D) | activity, negative = cell killing [1, 8] -20.6%

O=C(N[C@H](CO)[C@H](O)c1ccc([N+](=O)[O-])cc1)C(Cl)Cl
inactive: Potency (JEG-3) | Potency (PA-1) | Potency (SKOV3) | Potency (Tov112D) | activity, negative = cell killing [1, 9] -13.1% | activity, negative = cell killing ([1]; at 46 µM (top of the series), tumour line A) -46.2% | activity, negative = cell killing [1, 8] -18.2% | activity, negative = cell killing ([1]; at 91.6 µM (top of the series), tumour line B) -17.6% | Potency (astro) | max response [2] -5.66% and -3.04%

CC(=O)[C@H]1CC[C@H]2[C@@H]3CCC4=CC(=O)CC[C@]4(C)[C@H]3CC[C@]12C
active: Potency ([1]; tumour line D) 12.6 µM
inactive: activity, negative = cell killing [1, 9] -26.3%

O[C@@H](CNC[C@H](O)[C@H]1CCc2cc(F)ccc2O1)[C@@H]1CCc2cc(F)ccc2O1
active: Potency (SKOV3) 22.4 µM
inactive: Potency (JEG-3) | activity change, negative = inhibition ([3]; HiBiT) 26% | activity change, negative = inhibition ([3]; Viability) -9.67%

COc1cc2nc(N3CCCN(C)CC3)nc(NC3CCN(Cc4ccccc4)CC3)c2cc1OC
active: Potency ([3]; Viability) 22.2 µM

COC(=O)Nc1nc2ccc(C(=O)c3ccccc3)cc2[nH]1
inactive: activity, negative = cell killing [1, 4] -22.4% | activity change, negative = inhibition ([3]; Viability) -33.9%
active: Potency (OV90) 8.91 µM | Potency (PA-1) 1.41 µM | Potency (Tov112D) 1.58 µM | Potency ([1]; tumour line A) 0.158 µM

CN1CCCC(n2nc(Cc3ccc(Cl)cc3)c3ccccc3c2=O)CC1 (centres undefined)
active: Potency ([1]; tumour line A) 11.2 µM | Potency ([1]; tumour line D) 14.1 µM
inactive: Potency (JEG-3) | Potency (SKOV3) | activity, negative = cell killing [1, 8] 4.16%

CCN(CC)CCn1c(=O)c(Cc2ccc(OC)cc2)nc2ccccc21
active: Potency ([1]; tumour line A) 10 µM
inactive: activity, negative = cell killing [1, 9] -5.87% | activity, negative = cell killing [1, 10] -15.6% | activity, negative = cell killing [1, 8] 14.7% | Potency (astro)

C1CCC(C(CC2CCCCN2)C2CCCCC2)CC1 (centres undefined)
active: Potency (OV90) 25.1 µM | Potency (SKOV3) 7.94 µM | Potency (Tov-21-G) 31.6 µM | Potency (astro) 15.8 µM

Cc1cccc(N(C)C(=S)Oc2ccc3ccccc3c2)c1
inactive: Potency (OV90) | Potency (PA-1) | Potency (SKOV3) | Potency (Tov-21-G) | Potency (Tov112D) | activity, negative = cell killing [1, 4] -6.63% | activity, negative = cell killing [1, 5] -15.9% | activity, negative = cell killing [1, 6] -7.02% | Potency (astro)

Cc1c(-c2ccc(O)cc2)n(Cc2ccc(OCCN3CCCCCC3)cc2)c2ccc(O)cc12
inactive: Potency (JEG-3) | Potency (Tov-21-G)

CN(C)c1ccc(C(=C2C=CC(=[N+](C)C)C=C2)c2ccc(N(C)C)cc2)cc1
active: Potency (JEG-3) 14.1 µM | Potency (PA-1) 0.447 µM | Potency (SKOV3) 0.316 µM | Potency (Tov-21-G) 1.78 µM | Potency (Tov112D) 2 µM | Potency (astro) 2.51 µM | Potency ([3]; HiBiT) 9.91 µM | Potency ([3]; Viability) 9.91 µM

CCc1cc(C(N)=S)ccn1
inactive: Potency (OV90) | Potency (PA-1) | Potency (SKOV3) | Potency (Tov-21-G) | Potency (Tov112D) | activity, negative = cell killing [1, 9] -9.3% | activity, negative = cell killing [1, 10] -29.7% | activity, negative = cell killing [1, 8] -26.9% | Potency (astro) | max response [2] 7.13% and -2.63%

COc1cc([C@@H]2c3cc4c(cc3[C@H](O)[C@H]3COC(=O)[C@H]23)OCO4)cc(OC)c1OC
active: Potency (OV90) 0.355 µM | Potency (Tov-21-G) 0.199 µM

COC(=O)Nc1nc2ccc(S(=O)c3ccccc3)cc2[nH]1 (centres undefined)
active: Potency (PA-1) 1.58 µM | Potency (Tov-21-G) 3.98 µM | Potency (Tov112D) 1.58 µM
inactive: activity, negative = cell killing [1, 9] -15.1% | activity, negative = cell killing [1, 10] -1.35% | activity, negative = cell killing [1, 8] -3.75%

COc1cc(NCc2ccc3nc(N)nc(N)c3c2C)cc(OC)c1OC
inactive: Potency (SKOV3) | activity change, negative = inhibition ([3]; HiBiT) -7.08% | activity change, negative = inhibition ([3]; Viability) -0.467%
active: Potency (PA-1) 0.178 µM | Potency (Tov112D) 0.1 µM

NC(N)=NC(N)=NCCc1ccccc1
inactive: Potency (JEG-3) | Potency (Tov-21-G) | Potency (Tov112D) | activity, negative = cell killing [1, 5] -24.6% | activity, negative = cell killing [1, 7] -28.1% | activity, negative = cell killing [1, 9] -14.4% | Potency (astro)
active: Potency (SKOV3) 14.1 µM | Potency ([1]; tumour line D) 25.1 µM

CCOc1cc(N)c(Cl)cc1C(=O)NCC1CN(Cc2ccc(F)cc2)CCO1 (centres undefined)
active: Potency ([1]; tumour line A) 11.2 µM
inactive: Potency (JEG-3) | Potency (SKOV3) | Potency (Tov-21-G) | Potency (Tov112D) | activity, negative = cell killing [1, 9] -18.6% | activity, negative = cell killing [1, 8] 4.16% | Potency (astro)
